{"source": "the supplement of paper PMC10338343", "key": {"[1]": {"system": "MILI (PIWIL2) piRISC loaded with L1MC piRNA (26 nt)", "assay": "pre-steady-state target cleavage rate (min^-1); guide: L1MC piRNA 5'p-UAACUAAAUACUAUGCAAGCUGUAGG; higher = faster piRNA-guided slicing of the target", "how_it_was_run": "(§1)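 The pre-steady-state cleavage rate was obtained by Cleave-'n-Seq with a burst-and-steady-state fit. A transcribed, DNA-blocked target RNA library (0.1 nM) was mixed with 1 nM active affinity-purified piRISC carrying one synthetic guide, with or without 500 nM GTSF1 partner protein, in HEPES–potassium acetate buffer at 33 °C for 0–8 or 0–960 min. Uncleaved targets were sequenced and normalised to depth and to weakly complementary targets, with three trials pooled and k3 capped at 0.0001 min^-1.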"}, "[2]": {"system": "EfPiwi piRISC loaded with L1MC piRNA (26 nt)", "assay": "pre-steady-state target cleavage rate (min^-1); auxiliary factor: 500 nM Ephydatia muelleri Gtsf1; guide: L1MC piRNA 5'p-UAACUAAAUACUAUGCAAGCUGUAGG; MIWI and MILI are mouse PIWI proteins and EfPiwi is from a freshwater sponge; tags in brackets are library labels; higher = faster piRNA-guided slicing of the target", "how_it_was_run": "as §1"}, "[3]": {"details": "auxiliary factor: 500 nM mouse GTSF1"}}, "note": "± gives the standard deviation.", "data": [{"sequence": "UCCUGGAUGAGCUUGCAAUAGUAUUUAGUUA", "values": [{"measurement": "pre-steady-state target cleavage rate", "setting": "[1]; [3]", "value": "0.00505 ± 0.0031"}, {"measurement": "pre-steady-state target cleavage rate", "setting": "[2]", "value": "0.00597 ± 0.003"}]}, {"sequence": "UCCUCCUACAGCUUGCUUAGUAUUAAGUUA", "values": [{"measurement": "pre-steady-state target cleavage rate", "setting": "[1]; [3]", "value": "0.116 ± 0.018"}, {"measurement": "pre-steady-state target cleavage rate", "setting": "[2]", "value": "0.00459 ± 0.0031"}]}, {"sequence": "UCCUGGAACAGCUUGCAUUGUAUUUAGAAA", "values": [{"measurement": "pre-steady-state target cleavage rate", "setting": "[1]; [3]", "value": "0.115 ± 0.028"}, {"measurement": "pre-steady-state target cleavage rate", "setting": "[2]", "value": "0.00376 ± 0.0021"}]}, {"sequence": "UCCUGCUACAGCUUGCAUAGUCUUUAGUUA", "values": [{"measurement": "pre-steady-state target cleavage rate", "setting": "[1]; [3]", "value": "0.122 ± 0.019"}, {"measurement": "pre-steady-state target cleavage rate", "setting": "[2]", "value": "0.00416 ± 0.001"}]}, {"sequence": "UCCUGCUACAGCUUGCAUAGUAUAAAGUAA", "values": [{"measurement": "pre-steady-state target cleavage rate", "setting": "[1]; [3]", "value": "0.0784 ± 0.021"}, {"measurement": "pre-steady-state target cleavage rate", "setting": "[2]", "value": "0.00224 ± 0.0017"}]}, {"sequence": "UCCUGGAUGUCGAACGUAUCUAUUUAUGUUA", "values": [{"measurement": "pre-steady-state target cleavage rate", "setting": "[1]; auxiliary factor: none (no GTSF1)", "value": "< 0.0001"}, {"measurement": "pre-steady-state target cleavage rate", "setting": "[2]", "value": "< 0.0001"}]}, {"sequence": "UCCUCCUACAGCUUGCAUAGUAUAAAGUAA", "values": [{"measurement": "pre-steady-state target cleavage rate", "setting": "[1]; [3]", "value": "0.0819 ± 0.019"}, {"measurement": "pre-steady-state target cleavage rate", "setting": "[2]", "value": "0.0031 ± 0.0024"}]}, {"sequence": "UCCUGGAACUGCUUGCAUAGUAUUUAGAAA", "values": [{"measurement": "pre-steady-state target cleavage rate", "setting": "[1]; [3]", "value": "0.103 ± 0.019"}, {"measurement": "pre-steady-state target cleavage rate", "setting": "[2]", "value": "0.00485 ± 0.0026"}]}, {"sequence": "UCCUCCUACAGCUUGCAUAGUAUAUAGAUA", "values": [{"measurement": "pre-steady-state target cleavage rate", "setting": "[1]; [3]", "value": "0.0715 ± 0.018"}, {"measurement": "pre-steady-state target cleavage rate", "setting": "[2]", "value": "0.0051 ± 0.0025"}]}, {"sequence": "UCCUGCUACAGCUUGCAUAGAAUUAAGUUA", "values": [{"measurement": "pre-steady-state target cleavage rate", "setting": "[1]; [3]", "value": "0.048 ± 0.012"}, {"measurement": "pre-steady-state target cleavage rate", "setting": "[2]", "value": "0.00288 ± 0.0022"}]}, {"sequence": "UCCUGGAUCAGCUUCCAUAGUAUUUAGUAA", "values": [{"measurement": "pre-steady-state target cleavage rate", "setting": "[1]; [3]", "value": "0.0353 ± 0.0094"}, {"measurement": "pre-steady-state target cleavage rate", "setting": "[2]", "value": "0.00347 ± 0.0017"}]}, {"sequence": "UCCUGGAUGAGCUAGCAUAGUUUUUAGUUA", "values": [{"measurement": "pre-steady-state target cleavage rate", "setting": "[2]", "value": "0.00278 ± 0.0027"}]}, {"sequence": "UCCUGGAACUGCUUGCAUUGUAUUUAGUUA", "values": [{"measurement": "pre-steady-state target cleavage rate", "setting": "[2]", "value": "0.00574 ± 0.0019"}]}, {"sequence": "UCCUGGAUCAGCUUGCAUAGUAUUUCGUUA", "values": [{"measurement": "pre-steady-state target cleavage rate", "setting": "[2]", "value": "0.00263 ± 0.002"}]}, {"sequence": "UCCUCCUAGUCCUUGCAUAGUAUUUAGUAA", "values": [{"measurement": "pre-steady-state target cleavage rate", "setting": "[2]", "value": "0.00549 ± 0.0034"}]}, {"sequence": "UCCUGGAUGUCGAACGUAAUUAUUUAGUUA", "values": [{"measurement": "pre-steady-state target cleavage rate", "setting": "[2]", "value": "< 0.0001"}]}, {"sequence": "UCCUGCUAGUGCUUGCAUAGUAUUUAGUAA", "values": [{"measurement": "pre-steady-state target cleavage rate", "setting": "[2]", "value": "0.00297 ± 0.0015"}]}, {"sequence": "UCCUGGAACAGCCUUGCAUAGUAUUUAGUUA", "values": [{"measurement": "pre-steady-state target cleavage rate", "setting": "[2]", "value": "0.0147 ± 0.0046"}]}, {"sequence": "UCCUGGAACAGCAUGCAUAGUAUUAAGUUA", "values": [{"measurement": "pre-steady-state target cleavage rate", "setting": "[2]", "value": "0.00499 ± 0.0017"}]}, {"sequence": "UCCUCCUUCAGCUUCCAUAGUAUUUAGUUA", "values": [{"measurement": "pre-steady-state target cleavage rate", "setting": "[2]", "value": "0.00448 ± 0.0019"}]}, {"sequence": "UCCUGGUACAGCUUGGAUAGUAUUUAGAAA", "values": [{"measurement": "pre-steady-state target cleavage rate", "setting": "[2]", "value": "0.00277 ± 0.0022"}]}, {"sequence": "UCCUGGAACAGCUUGCAUAGUAUAUAGUUA", "values": [{"measurement": "pre-steady-state target cleavage rate", "setting": "[2]", "value": "0.00501 ± 0.0025"}]}, {"sequence": "UCCUGGAUGAGCUUGCAUAGUAUUUACGUUA", "values": [{"measurement": "pre-steady-state target cleavage rate", "setting": "[2]", "value": "0.00466 ± 0.0026"}]}, {"sequence": "UCCUGGAUGAGCUUCCAUAGUAUUUAGAAA", "values": [{"measurement": "pre-steady-state target cleavage rate", "setting": "[2]", "value": "0.00248 ± 0.0019"}]}, {"sequence": "UCCUGGAUGUCGAACGUUAGUAAAAAGUUA", "values": [{"measurement": "pre-steady-state target cleavage rate", "setting": "[2]", "value": "< 0.0001"}]}, {"sequence": "UCCUGGAUGUCGAACGUAUCUAUGUAGUUA", "values": [{"measurement": "pre-steady-state target cleavage rate", "setting": "[2]", "value": "< 0.0001"}]}, {"sequence": "UCCUGCUACUGCAUGCAUAGUAUUUAGUUA", "values": [{"measurement": "pre-steady-state target cleavage rate", "setting": "[2]", "value": "0.00847 ± 0.0024"}]}, {"sequence": "UCCUGCUACGAGCUUGCAUAGUAUUUAGUUA", "values": [{"measurement": "pre-steady-state target cleavage rate", "setting": "[2]", "value": "0.00866 ± 0.0022"}]}, {"sequence": "UCCUCCUACAGCUUGCAAAGUAUAUAGUUA", "values": [{"measurement": "pre-steady-state target cleavage rate", "setting": "[2]", "value": "0.008 ± 0.0043"}]}, {"sequence": "UCCUGCUACAGCUUGGAAAGUAUUUAGUUA", "values": [{"measurement": "pre-steady-state target cleavage rate", "setting": "[2]", "value": "0.0208 ± 0.0042"}]}, {"sequence": "UCCUCCUACAGCUUGCAUAGAUUUUAGAAA", "values": [{"measurement": "pre-steady-state target cleavage rate", "setting": "[2]", "value": "0.00312 ± 0.0024"}]}, {"sequence": "UCCUGGAAGAGCUUGCAUAGUAUUUAGUAA", "values": [{"measurement": "pre-steady-state target cleavage rate", "setting": "[2]", "value": "0.00426 ± 0.0021"}]}, {"sequence": "UCCUGCUACAGCUUCCAUAGUAUUUAGAAA", "values": [{"measurement": "pre-steady-state target cleavage rate", "setting": "[2]", "value": "0.00349 ± 0.0019"}]}, {"sequence": "UCCUGGAUGAGCUGCAUAGUAUUUAGUUA", "values": [{"measurement": "pre-steady-state target cleavage rate", "setting": "[2]", "value": "0.00786 ± 0.0028"}]}, {"sequence": "UCCUGGAUGUGCUUUCAUAGUAUUUAGUUA", "values": [{"measurement": "pre-steady-state target cleavage rate", "setting": "[2]", "value": "0.0041 ± 0.0024"}]}]}
